For one sequence, binding signal results are on record in article PMC7862700, “An all-to-all approach to the identification of sequence-specific readers for epigenetic DNA modifications on cytosine”.

Assay in all cases: DAPPL (digital affinity profiling via proximity ligation, sequencing); 10 mM Tris-HCl pH 7.5, 50 mM NaCl, 1 mM DTT, 4% glycerol, room temperature, 30 min; GST-TFs on glutathione beads, 16-mer random dsDNA library, 0.1% formaldehyde crosslink after washing; high values mean tight binding
One test concerns the target T1, FEV (Homo sapiens, UniProt Q99581 1-238).
T1 sequence: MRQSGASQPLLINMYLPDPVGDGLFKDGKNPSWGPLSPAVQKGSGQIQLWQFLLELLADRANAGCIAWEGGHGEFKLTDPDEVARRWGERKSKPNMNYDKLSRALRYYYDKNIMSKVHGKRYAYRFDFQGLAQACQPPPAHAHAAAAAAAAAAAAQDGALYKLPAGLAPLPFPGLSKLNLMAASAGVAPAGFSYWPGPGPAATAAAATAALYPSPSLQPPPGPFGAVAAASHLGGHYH
The note with it: protein: recombinant; tags: N-terminal GST; dsDNA, one strand shown. In outline:
(§1)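 In yeast, human transcription factors were expressed with a GST fusion, then pulled down on glutathione beads and given DNA barcodes. Pooled with a tag-only sample, they were exposed to 200 nmole of a 16-mer random double-stranded DNA library (Tris/NaCl/DTT/glycerol buffer, room temperature, 30 min), washed, crosslinked with 0.1% formaldehyde, proximity-ligated using BsaI/T4 ligase for 1 h at 37 °C, PCR-amplified and read on an Illumina NextSeq500. Each hexamer's frequency of reads for a factor, divided by the matching frequency for the tag-only sample, gives the binding signal.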

The target of a further test is ETV5 (Homo sapiens, UniProt P41161 1-510). The note with it: protein: recombinant; tags: N-terminal GST; dsDNA, one strand shown. The method, boiled down:
as §1

Another test has as its target HSF1 (Homo sapiens, UniProt Q00613 1-529). The note with it: protein: recombinant; tags: N-terminal GST; chain copies: 3; dsDNA, one strand shown. The method, boiled down:
as §1

Another test deals with T2, SPIC (Homo sapiens, UniProt Q8N5J4 1-248).
T2 sequence: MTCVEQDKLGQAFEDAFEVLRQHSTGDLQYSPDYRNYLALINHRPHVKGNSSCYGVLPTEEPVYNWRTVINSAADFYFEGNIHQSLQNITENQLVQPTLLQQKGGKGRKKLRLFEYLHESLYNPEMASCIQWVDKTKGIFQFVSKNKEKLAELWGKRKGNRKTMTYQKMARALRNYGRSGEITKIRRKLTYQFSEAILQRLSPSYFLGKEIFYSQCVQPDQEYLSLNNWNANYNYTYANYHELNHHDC
The note with it: protein: recombinant; tags: N-terminal GST; dsDNA, one strand shown. The method, boiled down:
as §1

The target in the next test is ELF4 (Homo sapiens, UniProt Q99607 1-663). The note with it: protein: recombinant; tags: N-terminal GST; dsDNA, one strand shown. In outline:
as §1

In the next test the target is T3, ELK4 (Homo sapiens, UniProt P28324-2 1-405).
T3 sequence: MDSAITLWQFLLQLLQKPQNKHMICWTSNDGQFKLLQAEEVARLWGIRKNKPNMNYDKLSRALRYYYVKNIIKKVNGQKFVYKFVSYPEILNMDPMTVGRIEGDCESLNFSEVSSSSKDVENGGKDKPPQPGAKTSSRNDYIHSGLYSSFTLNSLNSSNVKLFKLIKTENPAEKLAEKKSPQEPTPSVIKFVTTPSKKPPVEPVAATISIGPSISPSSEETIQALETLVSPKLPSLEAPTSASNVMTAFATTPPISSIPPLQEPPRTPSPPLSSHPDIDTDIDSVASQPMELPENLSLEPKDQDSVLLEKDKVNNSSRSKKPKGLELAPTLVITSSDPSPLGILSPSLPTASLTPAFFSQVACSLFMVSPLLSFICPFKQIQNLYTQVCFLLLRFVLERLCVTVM
The conditions noted are these: protein: recombinant; tags: N-terminal GST; dsDNA, one strand shown. The method, boiled down: as §1

A further test concerns the target T4, ETV2 (Homo sapiens, UniProt O00321 1-342).
T4 sequence: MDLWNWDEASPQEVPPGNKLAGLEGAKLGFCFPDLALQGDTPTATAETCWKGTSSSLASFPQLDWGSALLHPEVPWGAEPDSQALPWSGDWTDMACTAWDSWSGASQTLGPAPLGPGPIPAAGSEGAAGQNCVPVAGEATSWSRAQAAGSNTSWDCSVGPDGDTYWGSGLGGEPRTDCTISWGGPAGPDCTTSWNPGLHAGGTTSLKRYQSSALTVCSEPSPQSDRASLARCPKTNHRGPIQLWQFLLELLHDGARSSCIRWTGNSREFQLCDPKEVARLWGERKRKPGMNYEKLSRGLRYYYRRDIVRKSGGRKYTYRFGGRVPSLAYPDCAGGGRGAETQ
The conditions noted are these: protein: recombinant; tags: N-terminal GST; dsDNA, one strand shown. The method, boiled down:
as §1

For the next test, the target named is T5, ELF3 (Homo sapiens, UniProt P78545 1-371).
T5 sequence: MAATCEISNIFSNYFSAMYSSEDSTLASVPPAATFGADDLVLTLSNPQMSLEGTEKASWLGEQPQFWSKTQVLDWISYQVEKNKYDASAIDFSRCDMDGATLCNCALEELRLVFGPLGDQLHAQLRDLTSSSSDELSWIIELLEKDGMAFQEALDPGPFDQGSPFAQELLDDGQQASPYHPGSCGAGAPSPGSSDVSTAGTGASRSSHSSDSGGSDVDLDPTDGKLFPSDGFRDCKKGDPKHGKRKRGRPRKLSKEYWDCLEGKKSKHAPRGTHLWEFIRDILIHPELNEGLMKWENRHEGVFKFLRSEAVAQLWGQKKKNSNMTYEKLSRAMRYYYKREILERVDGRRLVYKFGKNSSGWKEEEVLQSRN
The conditions noted are these: protein: recombinant; tags: N-terminal GST; dsDNA, one strand shown. The method, boiled down: as §1

The next test addresses CRX (Homo sapiens, UniProt O43186 1-299). The conditions noted are these: protein: recombinant; tags: N-terminal GST; dsDNA, one strand shown. The method, boiled down: as §1
The next test addresses ETV1 (Homo sapiens, UniProt P50549 1-477). The conditions noted are these: protein: recombinant; tags: N-terminal GST; dsDNA, one strand shown. In outline:
as §1

In a further test the target is T6, ERF (Homo sapiens, UniProt P50548 1-548).
T6 sequence: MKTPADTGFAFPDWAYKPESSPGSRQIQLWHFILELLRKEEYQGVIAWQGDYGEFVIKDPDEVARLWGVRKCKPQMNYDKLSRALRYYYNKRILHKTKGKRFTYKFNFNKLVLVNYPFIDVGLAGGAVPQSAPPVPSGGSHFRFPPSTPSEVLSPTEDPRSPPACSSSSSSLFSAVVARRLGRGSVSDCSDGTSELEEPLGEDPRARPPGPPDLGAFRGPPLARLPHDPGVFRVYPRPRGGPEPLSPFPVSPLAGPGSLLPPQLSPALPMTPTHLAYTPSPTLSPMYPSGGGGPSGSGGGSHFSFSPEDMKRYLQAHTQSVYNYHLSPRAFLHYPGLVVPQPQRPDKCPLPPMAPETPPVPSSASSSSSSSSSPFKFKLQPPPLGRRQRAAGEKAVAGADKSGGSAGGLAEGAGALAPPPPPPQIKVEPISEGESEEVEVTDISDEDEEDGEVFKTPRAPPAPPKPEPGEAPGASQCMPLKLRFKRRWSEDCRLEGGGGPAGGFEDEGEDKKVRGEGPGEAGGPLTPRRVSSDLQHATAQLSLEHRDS
The conditions noted are these: protein: recombinant; tags: N-terminal GST; dsDNA, one strand shown. In outline:
as §1

The target in another test is T7, ETV3L (Homo sapiens, UniProt Q6ZN32 1-361).
T7 sequence: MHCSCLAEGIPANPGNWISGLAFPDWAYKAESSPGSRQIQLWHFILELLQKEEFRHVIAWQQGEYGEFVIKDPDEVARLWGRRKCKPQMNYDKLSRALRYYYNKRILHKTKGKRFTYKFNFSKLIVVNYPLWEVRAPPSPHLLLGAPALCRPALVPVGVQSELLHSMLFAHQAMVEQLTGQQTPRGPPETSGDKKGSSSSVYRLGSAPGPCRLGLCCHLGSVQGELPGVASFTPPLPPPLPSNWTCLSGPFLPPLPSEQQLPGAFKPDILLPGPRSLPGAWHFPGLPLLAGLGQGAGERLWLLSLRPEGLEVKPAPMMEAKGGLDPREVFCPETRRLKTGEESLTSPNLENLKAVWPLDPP
The note with it: protein: recombinant; tags: N-terminal GST; dsDNA, one strand shown. In outline:
as §1

The target of a further test is T8, ETS2 (Homo sapiens, UniProt P15036 1-469).
T8 sequence: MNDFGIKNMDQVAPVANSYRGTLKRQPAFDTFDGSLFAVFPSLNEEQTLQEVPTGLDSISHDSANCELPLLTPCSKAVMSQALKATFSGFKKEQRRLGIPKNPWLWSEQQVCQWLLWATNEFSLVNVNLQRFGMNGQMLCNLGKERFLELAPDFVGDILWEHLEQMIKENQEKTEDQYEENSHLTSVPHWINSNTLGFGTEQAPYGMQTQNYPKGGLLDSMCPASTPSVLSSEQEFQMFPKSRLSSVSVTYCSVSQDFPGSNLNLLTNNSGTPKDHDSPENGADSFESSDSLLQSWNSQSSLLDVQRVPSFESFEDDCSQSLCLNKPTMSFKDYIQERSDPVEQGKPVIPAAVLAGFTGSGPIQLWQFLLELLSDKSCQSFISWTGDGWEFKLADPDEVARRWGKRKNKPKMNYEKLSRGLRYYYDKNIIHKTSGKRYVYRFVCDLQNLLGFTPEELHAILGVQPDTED
The note with it: protein: recombinant; tags: N-terminal GST; dsDNA, one strand shown. The method, boiled down:
as §1

In a further test the target is T9, SPDEF (Homo sapiens, UniProt O95238 1-335).
T9 sequence: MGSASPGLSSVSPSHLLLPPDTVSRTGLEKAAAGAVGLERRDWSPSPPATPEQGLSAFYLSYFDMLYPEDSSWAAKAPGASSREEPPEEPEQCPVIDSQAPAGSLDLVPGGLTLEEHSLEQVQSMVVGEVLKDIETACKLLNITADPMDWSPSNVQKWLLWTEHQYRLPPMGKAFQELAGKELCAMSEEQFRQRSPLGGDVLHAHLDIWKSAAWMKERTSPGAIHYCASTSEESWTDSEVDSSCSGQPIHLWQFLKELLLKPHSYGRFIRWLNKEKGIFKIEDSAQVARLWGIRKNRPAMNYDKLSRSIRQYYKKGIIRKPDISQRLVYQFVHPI
The note with it: protein: recombinant; tags: N-terminal GST; dsDNA, one strand shown. The method, boiled down:
as §1

A further test has as its target T10, ETV7 (Homo sapiens, UniProt Q9Y603 1-341).
T10 sequence: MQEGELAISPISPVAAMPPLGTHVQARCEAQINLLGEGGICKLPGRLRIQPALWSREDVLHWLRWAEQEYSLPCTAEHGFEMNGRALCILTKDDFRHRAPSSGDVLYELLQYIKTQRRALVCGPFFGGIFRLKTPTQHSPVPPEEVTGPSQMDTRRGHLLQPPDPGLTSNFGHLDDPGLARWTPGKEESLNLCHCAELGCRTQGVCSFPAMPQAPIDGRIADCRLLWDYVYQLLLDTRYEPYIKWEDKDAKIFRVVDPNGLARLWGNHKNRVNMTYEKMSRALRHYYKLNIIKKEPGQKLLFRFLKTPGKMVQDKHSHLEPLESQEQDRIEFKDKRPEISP
The note with it: protein: recombinant; tags: N-terminal GST; dsDNA, one strand shown. The method, boiled down: as §1

In a further test the target is T11, ELF5 (Homo sapiens, UniProt Q9UKW6-2 1-255).
T11 sequence: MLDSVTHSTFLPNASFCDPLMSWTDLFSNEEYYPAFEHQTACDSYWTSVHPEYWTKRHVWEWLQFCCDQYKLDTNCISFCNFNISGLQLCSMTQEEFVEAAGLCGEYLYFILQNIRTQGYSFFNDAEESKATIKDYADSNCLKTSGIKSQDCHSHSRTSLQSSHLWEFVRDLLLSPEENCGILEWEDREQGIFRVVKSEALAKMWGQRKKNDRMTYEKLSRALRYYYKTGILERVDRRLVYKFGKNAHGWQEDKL
The note with it: protein: recombinant; tags: N-terminal GST; dsDNA, one strand shown. In outline:
as §1

Another test addresses T12, ETV3 (Homo sapiens, UniProt P41162-2 1-143).
T12 sequence: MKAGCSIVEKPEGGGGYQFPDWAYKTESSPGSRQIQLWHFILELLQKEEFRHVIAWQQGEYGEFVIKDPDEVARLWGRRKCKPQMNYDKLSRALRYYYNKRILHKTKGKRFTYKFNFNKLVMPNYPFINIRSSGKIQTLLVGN
The note with it: protein: recombinant; tags: N-terminal GST; dsDNA, one strand shown. In outline: as §1

In the next test the target is ETV6 (Homo sapiens, UniProt P41212 1-452). The conditions noted are these: protein: recombinant; tags: N-terminal GST; dsDNA, one strand shown. In outline:
as §1

Chain of ELF4 (Q99607 whole entry): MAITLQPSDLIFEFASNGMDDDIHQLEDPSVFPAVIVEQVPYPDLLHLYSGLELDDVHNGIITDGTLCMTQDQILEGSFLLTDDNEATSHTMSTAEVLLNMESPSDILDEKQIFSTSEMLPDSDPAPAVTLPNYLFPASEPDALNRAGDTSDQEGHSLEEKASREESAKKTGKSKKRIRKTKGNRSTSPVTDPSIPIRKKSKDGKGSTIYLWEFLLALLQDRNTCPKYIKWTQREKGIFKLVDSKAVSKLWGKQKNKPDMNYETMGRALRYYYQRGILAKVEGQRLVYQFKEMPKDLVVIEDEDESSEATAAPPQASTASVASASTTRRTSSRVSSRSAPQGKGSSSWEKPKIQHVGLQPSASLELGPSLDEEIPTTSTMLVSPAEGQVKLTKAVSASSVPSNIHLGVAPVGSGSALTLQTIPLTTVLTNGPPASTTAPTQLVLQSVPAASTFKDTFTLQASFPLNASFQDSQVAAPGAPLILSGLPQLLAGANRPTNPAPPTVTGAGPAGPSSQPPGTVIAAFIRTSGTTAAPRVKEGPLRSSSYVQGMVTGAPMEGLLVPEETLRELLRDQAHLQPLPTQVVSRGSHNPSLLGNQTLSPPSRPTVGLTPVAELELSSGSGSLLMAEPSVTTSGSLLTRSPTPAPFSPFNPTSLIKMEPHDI
Chain of HSF1 (Q00613 whole entry): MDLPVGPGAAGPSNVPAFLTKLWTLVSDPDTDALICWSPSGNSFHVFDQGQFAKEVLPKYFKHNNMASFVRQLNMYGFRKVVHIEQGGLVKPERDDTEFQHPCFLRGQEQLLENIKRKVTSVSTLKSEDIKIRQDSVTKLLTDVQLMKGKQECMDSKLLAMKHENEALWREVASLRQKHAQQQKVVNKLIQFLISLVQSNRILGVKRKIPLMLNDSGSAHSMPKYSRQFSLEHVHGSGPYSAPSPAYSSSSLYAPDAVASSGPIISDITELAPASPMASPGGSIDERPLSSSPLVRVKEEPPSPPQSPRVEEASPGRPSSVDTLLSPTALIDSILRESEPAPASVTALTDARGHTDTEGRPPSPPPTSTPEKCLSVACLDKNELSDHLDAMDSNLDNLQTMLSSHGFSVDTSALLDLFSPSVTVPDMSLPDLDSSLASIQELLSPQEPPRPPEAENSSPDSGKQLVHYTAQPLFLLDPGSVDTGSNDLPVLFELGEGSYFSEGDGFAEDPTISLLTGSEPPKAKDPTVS
Chain of ETV1 (P50549 whole entry): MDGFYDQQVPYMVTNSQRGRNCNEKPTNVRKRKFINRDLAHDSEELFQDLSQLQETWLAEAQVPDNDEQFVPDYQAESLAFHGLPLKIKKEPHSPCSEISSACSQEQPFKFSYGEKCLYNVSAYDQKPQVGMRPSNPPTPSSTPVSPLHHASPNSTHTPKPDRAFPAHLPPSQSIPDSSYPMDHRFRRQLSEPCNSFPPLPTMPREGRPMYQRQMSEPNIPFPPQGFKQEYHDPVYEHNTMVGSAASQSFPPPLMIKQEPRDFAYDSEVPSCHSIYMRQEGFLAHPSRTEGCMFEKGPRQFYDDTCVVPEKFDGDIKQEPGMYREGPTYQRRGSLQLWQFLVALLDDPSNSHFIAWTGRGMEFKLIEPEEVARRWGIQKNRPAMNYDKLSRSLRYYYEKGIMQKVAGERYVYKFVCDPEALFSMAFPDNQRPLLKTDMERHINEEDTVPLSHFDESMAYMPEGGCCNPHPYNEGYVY
Chain of CRX (O43186 whole entry): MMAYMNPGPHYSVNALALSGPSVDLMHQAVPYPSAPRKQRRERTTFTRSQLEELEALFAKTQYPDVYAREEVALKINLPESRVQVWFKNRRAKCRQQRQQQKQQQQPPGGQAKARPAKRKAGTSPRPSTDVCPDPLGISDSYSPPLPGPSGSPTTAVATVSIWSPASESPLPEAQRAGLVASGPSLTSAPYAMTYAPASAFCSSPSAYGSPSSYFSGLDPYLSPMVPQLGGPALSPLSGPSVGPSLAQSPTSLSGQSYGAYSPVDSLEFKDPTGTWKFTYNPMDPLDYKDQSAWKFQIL
Chain of ETV5 (P41161 whole entry): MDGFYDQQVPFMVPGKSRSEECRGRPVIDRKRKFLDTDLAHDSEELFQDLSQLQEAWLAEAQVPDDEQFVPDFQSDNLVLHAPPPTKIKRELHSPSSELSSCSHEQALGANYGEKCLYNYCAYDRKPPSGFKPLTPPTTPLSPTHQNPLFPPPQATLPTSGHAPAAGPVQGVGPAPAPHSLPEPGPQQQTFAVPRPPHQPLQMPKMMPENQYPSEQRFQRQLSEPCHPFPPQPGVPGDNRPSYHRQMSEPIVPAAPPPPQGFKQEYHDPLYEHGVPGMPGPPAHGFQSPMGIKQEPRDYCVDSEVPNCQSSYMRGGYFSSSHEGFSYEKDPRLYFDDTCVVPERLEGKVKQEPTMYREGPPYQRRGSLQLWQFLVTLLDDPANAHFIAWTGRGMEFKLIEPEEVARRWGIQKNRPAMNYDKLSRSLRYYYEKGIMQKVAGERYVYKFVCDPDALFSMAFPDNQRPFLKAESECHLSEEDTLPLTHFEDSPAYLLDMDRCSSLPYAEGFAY
Chain of ETV6 (P41212 whole entry): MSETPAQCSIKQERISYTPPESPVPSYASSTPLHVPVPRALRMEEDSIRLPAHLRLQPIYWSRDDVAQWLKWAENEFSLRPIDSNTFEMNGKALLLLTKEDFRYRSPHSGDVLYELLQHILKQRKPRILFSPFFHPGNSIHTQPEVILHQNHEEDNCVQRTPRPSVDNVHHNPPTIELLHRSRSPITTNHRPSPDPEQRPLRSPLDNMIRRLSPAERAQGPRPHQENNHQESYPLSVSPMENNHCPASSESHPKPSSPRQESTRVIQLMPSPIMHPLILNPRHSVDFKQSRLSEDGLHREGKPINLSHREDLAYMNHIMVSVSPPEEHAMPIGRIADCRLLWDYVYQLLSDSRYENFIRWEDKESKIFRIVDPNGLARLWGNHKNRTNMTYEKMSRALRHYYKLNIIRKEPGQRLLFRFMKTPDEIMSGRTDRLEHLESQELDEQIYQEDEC

For TCATCC, the binding signal was 1.4 fold enrichment (6-mer frequency, TF over GST control) with FEV; 1.35 fold enrichment (6-mer frequency, TF over GST control) with ETV5; 1.38 fold enrichment (6-mer frequency, TF over GST control) with HSF1; 1.39 fold enrichment (6-mer frequency, TF over GST control) in the test with SPIC; 1.36 fold enrichment (6-mer frequency, TF over GST control) with ELF4; 1.24 fold enrichment (6-mer frequency, TF over GST control) in the test with ELK4. Besides, the binding signal in the test with ETV2 is 1.44 fold enrichment (6-mer frequency, TF over GST control); with ELF3, 1.49 fold enrichment (6-mer frequency, TF over GST control); with CRX it was 1.65 fold enrichment (6-mer frequency, TF over GST control); with ETV1 it was 1.35 fold enrichment (6-mer frequency, TF over GST control); with ERF it was 1.2 fold enrichment (6-mer frequency, TF over GST control); with ETV3L it was 1.42 fold enrichment (6-mer frequency, TF over GST control). The binding signal in the test with ETS2 was 1.35 fold enrichment (6-mer frequency, TF over GST control); in the test with SPDEF it was 1.85 fold enrichment (6-mer frequency, TF over GST control); with ETV7 it was 1.24 fold enrichment (6-mer frequency, TF over GST control); with ELF5, 1.6 fold enrichment (6-mer frequency, TF over GST control); with ETV3 it was 1.55 fold enrichment (6-mer frequency, TF over GST control); in the test with ETV6, 1.38 fold enrichment (6-mer frequency, TF over GST control).
